# Compound activity deposited in PubChem by University of Kansas High Throughput Screening Laboratory.
# Pf apPOL block – Pf-apPOL inhibitors, biochemical, fluorescence. Recombinant Pf-apPOL, molecular beacon fluorescence, 1.5 h. 0.25% of 210,000 active. inhibition, % at 10 µM. Plasmodium falciparum apicoplast DNA polymerase (apPOL)
# mHTT CaM bind – mutant huntingtin-calmodulin interaction inhibitors – biochemical, AlphaScreen, primary screen; AID 1671202, 2021; AlphaScreen His-mHTT/GST-CaM binding, luminescence; inhibition, % at 15 µM; P42858; 3.6% of 190,000 active
# Target sequence (P42858 whole entry, looked up, change not shown): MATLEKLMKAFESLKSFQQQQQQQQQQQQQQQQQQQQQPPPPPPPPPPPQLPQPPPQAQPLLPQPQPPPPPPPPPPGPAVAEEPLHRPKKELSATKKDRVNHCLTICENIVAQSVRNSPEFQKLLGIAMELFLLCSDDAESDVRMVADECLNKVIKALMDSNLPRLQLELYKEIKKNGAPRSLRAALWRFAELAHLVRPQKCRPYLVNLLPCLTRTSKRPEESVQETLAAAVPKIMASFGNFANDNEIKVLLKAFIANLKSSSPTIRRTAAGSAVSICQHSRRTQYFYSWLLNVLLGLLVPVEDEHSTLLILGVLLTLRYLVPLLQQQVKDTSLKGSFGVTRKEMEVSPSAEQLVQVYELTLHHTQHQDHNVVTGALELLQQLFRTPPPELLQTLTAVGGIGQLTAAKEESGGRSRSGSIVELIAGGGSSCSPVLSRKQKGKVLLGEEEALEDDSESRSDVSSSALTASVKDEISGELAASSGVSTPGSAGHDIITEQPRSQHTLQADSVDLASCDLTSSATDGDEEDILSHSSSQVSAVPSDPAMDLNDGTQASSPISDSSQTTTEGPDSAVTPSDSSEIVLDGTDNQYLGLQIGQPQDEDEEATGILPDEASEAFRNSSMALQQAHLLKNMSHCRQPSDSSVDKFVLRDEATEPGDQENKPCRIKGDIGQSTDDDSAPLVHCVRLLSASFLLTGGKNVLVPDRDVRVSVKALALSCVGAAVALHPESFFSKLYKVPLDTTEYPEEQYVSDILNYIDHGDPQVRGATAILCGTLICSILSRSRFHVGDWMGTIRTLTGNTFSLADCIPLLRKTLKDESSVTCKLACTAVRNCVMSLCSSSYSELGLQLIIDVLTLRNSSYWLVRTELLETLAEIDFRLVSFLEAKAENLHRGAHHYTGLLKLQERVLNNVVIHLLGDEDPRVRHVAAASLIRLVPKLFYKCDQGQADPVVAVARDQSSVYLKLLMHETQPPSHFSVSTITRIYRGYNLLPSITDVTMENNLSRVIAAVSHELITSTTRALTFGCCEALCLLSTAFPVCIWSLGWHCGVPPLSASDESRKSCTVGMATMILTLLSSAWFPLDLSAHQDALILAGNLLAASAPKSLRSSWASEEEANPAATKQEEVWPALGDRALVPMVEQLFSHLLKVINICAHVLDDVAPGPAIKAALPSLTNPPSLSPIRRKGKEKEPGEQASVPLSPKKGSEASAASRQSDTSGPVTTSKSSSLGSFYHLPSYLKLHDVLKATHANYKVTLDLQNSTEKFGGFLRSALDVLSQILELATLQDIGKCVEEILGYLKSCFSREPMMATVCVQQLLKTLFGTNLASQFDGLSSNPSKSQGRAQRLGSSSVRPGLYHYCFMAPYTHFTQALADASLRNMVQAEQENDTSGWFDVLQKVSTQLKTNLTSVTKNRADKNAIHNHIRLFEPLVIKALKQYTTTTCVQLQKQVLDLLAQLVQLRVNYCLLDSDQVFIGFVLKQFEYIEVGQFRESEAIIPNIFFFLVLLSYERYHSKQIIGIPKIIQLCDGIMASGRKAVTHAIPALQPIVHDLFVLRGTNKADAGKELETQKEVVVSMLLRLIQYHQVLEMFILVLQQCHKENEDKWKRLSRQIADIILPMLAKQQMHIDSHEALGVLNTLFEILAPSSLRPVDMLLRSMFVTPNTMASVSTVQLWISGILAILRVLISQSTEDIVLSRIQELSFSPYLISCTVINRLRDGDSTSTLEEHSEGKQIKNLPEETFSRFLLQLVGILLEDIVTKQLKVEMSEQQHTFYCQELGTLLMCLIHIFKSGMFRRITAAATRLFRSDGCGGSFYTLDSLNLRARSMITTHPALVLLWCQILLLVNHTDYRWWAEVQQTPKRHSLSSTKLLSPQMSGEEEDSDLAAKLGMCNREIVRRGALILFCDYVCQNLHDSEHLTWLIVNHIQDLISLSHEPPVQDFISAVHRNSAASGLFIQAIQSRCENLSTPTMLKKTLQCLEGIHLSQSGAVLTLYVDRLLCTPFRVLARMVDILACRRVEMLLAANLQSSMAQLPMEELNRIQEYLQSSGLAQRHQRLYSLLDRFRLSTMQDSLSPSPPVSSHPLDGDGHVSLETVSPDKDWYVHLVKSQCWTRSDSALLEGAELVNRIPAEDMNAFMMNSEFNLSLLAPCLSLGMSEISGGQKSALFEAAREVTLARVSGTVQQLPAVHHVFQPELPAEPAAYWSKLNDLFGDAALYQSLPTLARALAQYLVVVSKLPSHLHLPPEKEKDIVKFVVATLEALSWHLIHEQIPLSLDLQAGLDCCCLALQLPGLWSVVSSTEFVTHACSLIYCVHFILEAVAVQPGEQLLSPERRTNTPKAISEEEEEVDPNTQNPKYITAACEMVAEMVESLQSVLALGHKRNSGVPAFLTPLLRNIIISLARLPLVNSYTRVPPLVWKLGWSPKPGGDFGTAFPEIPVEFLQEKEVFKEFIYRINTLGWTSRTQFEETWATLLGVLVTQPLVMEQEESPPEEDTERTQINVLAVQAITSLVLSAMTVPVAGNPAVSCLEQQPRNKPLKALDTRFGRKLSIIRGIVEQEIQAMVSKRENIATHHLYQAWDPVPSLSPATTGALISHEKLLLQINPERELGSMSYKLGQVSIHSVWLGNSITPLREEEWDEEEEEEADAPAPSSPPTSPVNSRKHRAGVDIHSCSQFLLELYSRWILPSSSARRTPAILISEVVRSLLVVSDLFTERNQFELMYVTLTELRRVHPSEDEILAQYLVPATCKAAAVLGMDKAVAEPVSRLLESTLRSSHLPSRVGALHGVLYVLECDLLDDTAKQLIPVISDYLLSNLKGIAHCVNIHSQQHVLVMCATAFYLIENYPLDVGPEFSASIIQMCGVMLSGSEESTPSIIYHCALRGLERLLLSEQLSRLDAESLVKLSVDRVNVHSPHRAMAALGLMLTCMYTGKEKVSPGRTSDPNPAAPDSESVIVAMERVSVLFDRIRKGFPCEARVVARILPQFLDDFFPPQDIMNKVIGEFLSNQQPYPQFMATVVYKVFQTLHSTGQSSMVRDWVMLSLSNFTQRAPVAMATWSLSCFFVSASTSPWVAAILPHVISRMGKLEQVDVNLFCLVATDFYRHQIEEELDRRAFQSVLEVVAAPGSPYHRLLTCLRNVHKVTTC
# Numbers stand for hits; – = inactive; · = no result given. Many of the other results were omitted from the sample, so hits are more common in it than they were. No stated cut-off is given here; in the data, active means inhibition above about 50%; inactive means the rest.
SMILES,Pf apPOL block,mHTT CaM bind
CCC(=O)N1c2ccccc2NC2=C(C(=O)CC(C)(C)C2)C1CC1CC=C(C)C1(C)C (centres undefined),–,59.0
COc1cc(/C=C/c2ccc3cccc(O)c3n2)c(Br)cc1O,–,–
COc1ccc(C(=O)Nc2nc(CC(=O)NCc3cccs3)cs2)cc1,–,–
O=C(CSc1nnnn1-c1ccccc1C(F)(F)F)Nc1nccs1,–,–
O=C(c1nn2c(c1Cl)NC(c1cccs1)CC2C(F)(F)F)N1CCCC1 (centres undefined),–,–
COC(=O)c1cnc2nc(C)ccc2c1Nc1ccc(F)c(Cl)c1,–,–
CC(=O)c1c(C(C)=O)c(C)n(-c2ccc(N)cc2)c1C,–,–
Cc1ccc(C(=O)N2CCC(n3c(-c4ccoc4)nc4cccnc43)C2)cc1F (centres undefined),–,–
Cc1cc(C)c(S(=O)(=O)Nc2ncccn2)c(C)c1,–,–
CC1=NOC(=O)/C1=C/c1ccccc1OCc1ccccc1F,–,–
O=C(c1ccc2c(c1)OCO2)N1CC2CC1CC2NS(=O)(=O)c1ccccc1 (centres undefined),–,–
COc1ccccc1N1CCN(C(=O)c2ccc(-c3cccs3)nc2)CC1,–,–
CCn1cnnc1C1CCCCN1C(=O)CCc1c[nH]c2ccccc12 (centres undefined),–,56
CC1(C)CC(=O)C2=C(C1)NC1=C(C(=O)c3ccccc31)C2c1cc(Br)ccc1O (centres undefined),–,56.0
Cc1cc(C)cc(NC(=O)C2CCCN(C(=O)c3ccccc3F)C2)c1 (centres undefined),–,97.3
CC(C)n1cc2cc(C(=O)N(C)Cc3ccccc3)sc2c1,–,86
O=[N+]([O-])c1ccc(-c2csc(Nc3ccc(Oc4ccccc4)cc3)n2)cc1,–,59.8
Cc1ccc(-c2csc(Nc3ccc(Oc4ccccc4)cc3)n2)cc1,–,68.1
CCn1cc(CC(=O)NC2CCCC2)c2cccnc21,–,–
CSc1ncccc1C(=O)N1CCCn2nc(-c3cccc(Cl)c3)cc2C1,–,–
Cn1ccnc1SCC(=O)N1c2ccccc2C(C)(c2ccc(Cl)cc2)CC1(C)C (centres undefined),–,61
Cc1cc(C)c(-c2ccn[nH]2)[nH]1,–,·
Cc1ccc(CN2CCCN(S(=O)(=O)c3ccc(Br)s3)CC2)cc1,–,–
O=C(O)c1ccc(N=Cc2cc(Br)cc(Br)c2O)cc1,–,–
CC1(C)OC(=O)C(=CNc2ccc3ccccc3c2)C(=O)O1,–,–
SMILES,Pf apPOL block,mHTT CaM bind
Cc1ccc2c(c1)/C(=C/c1ccccc1Cl)C(=O)N2,–,–
Oc1cccc(CNc2ccc3[nH]ncc3c2)c1,–,76.9
COc1ccc(-c2c(C)oc3c(CN4CCCC(C)C4)c(O)ccc3c2=O)cc1 (centres undefined),–,–
CN(C)C(C)(C)C#CC(O)(c1ccccc1)c1ccccc1,–,–
Cc1ccc(N2COc3cc4c(cc3C2)OCO4)cc1Cl,–,–
COc1ccc(C2=NC3(CCCCC3)NC(c3ccccc3O)C2)cc1 (centres undefined),–,59
CCOc1ccc2c(c1)OC(=Cc1ccc(OC(C)C(=O)OC)cc1)C2=O (centres undefined),–,–
O=C(NCc1cccnc1)c1cccc(CN2C(=O)CSc3ccccc32)c1,–,92
COc1cccc(C(=O)N2CCN(c3ccc(Nc4ccccn4)nn3)CC2)c1OC,–,–
O=C(CN1CCN(C2c3ccccc3-c3ccccc32)CC1)Nc1ccc(F)c(F)c1,–,74
O=C(Nc1ccc(S(=O)(=O)NC(=O)C2CCCCC2)cc1)c1cccc(Br)c1,–,–
CCC(=O)N1CCCN(Cc2nc(-c3cccc(F)c3)no2)CC1,–,–
O=C1Nc2ccc(Br)cc2/C1=C/c1ccco1,–,72
Cc1ccc(C(=O)N2CCC(CCNS(=O)(=O)c3ccc(C)cc3)CC2)cc1,–,–
CC1(C)CC(=O)C2=C(C1)NC1=C(C(=O)c3ccccc31)C2c1cccs1 (centres undefined),–,–
COc1ccc2c(c1)OCC/C2=N\OC(=O)c1ccc(Cl)cc1,–,–
CCOC(=O)C(=O)Nc1cccc(F)c1,–,–
COC[C@@H]1CCCN1c1ccc2c(c1)O[C@@H](COCc1ccccc1)CN([C@@H](C)c1ccccc1)S2(=O)=O,–,–
Cc1ccc2nc(-c3ccc(C)o3)c(NC(=O)C3CCCCC3)n2c1,–,55.7
COc1ccccc1C=C1Oc2c(ccc3c2CN(c2ccc4c(c2)OCCO4)CO3)C1=O,–,–
